Test results reported in PubChem BioAssay (Tox21).
Values joined by “and” are separate entries in the source; they are usually repeats but may differ in a detail not shown here. Identical values can stand only once. Results filed as inconclusive are left out. Where a call stands in place of a potency, no number is given. Some structures have more than one record in an assay (separate samples or runs), and their calls can disagree. Active and inactive are the calls of the source. Unless noted, calls come from the whole dose curve; as a rule, active = well fitted curve in the direction sought with a large enough effect in the repeat runs; inconclusive = weak or mixed curves; inactive = no such curve, though single readings can be large; an effect the other way counts as inactive or inconclusive.

Assays:
[1] = qHTS assay to identify small molecule agonists of the RXR signaling pathway - cell viability counter screen (AID 1159529);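 note: HEK 293T cells carrying an RXR-alpha UAS beta-lactamase reporter; nearly all actives have a fitted effect of over 50% in size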
Procedure, shortened: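 Tox21 10K compounds were tested for cytotoxicity against GeneBLAzer RXR-alpha HEK 293T cells grown in 2% charcoal-stripped FBS. Exposure lasted 16 hr at 37 C, 5% CO2; viability read by CellTiter-Glo luminescence.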

[2] = qHTS assay to identify small molecule antagonists of the retinoid acid receptor (RAR) signaling pathway - cell viability counter screen (AID 1159551); note: nearly all actives have a fitted effect of over 35% in size
Procedure, shortened: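 Cytotoxicity counter screen: ATP content quantified by CellTiter-Glo luminescence in C3RL4 cells treated 6 hr at 37 C with compound and retinol (1 uM final). Cells plated at 1,000/well and cultured overnight before dosing.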

[3] = qHTS assay to identify small molecule antagonists of the retinoic acid receptor (RAR) signaling pathway (AID 1159552; note: nearly all actives have a fitted effect of over 50% in size)
Procedure, shortened: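 Overnight-plated C3RL4 reporter cells get compound, then retinol to 1 uM final; plates sit 6 hr at 37 C, 5% CO2. A luciferase reagent is added and light output recorded after 30 min at room temperature.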

[4] = qHTS assay to identify small molecule agonists of the retinoic acid receptor (RAR) signaling pathway (AID 1159553); conditions: C3RL4 RARE luciferase reporter, agonist, 6 h; activation: at 73.3 µM (top of the series) unless noted; note: potency is the fitted concentration of half-maximal effect
Procedure, shortened: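 Luminescence was measured 30 min after luciferase reagent addition at room temperature. Before that, C3RL4 reporter cells (1,000 per well, plated overnight) were treated with compound for 6 hr at 37 C and 5% CO2.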

[5] = qHTS assay to identify small molecule antagonists of the estrogen related receptor (ERR) signaling pathway from Tox21 library - cell viability counter screen (AID 1224834); note: nearly all actives have a fitted effect of over 30% in size; note: potency is the fitted concentration of half-maximal effect
Procedure, shortened: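 CellTiter-Fluor fluorescence, read after 30 min at 37 C, measures viability of ERR cells. Cells plated at 2,000/well and incubated 6 h before pin-tool compound addition, then exposed 17.5 hours at 37 C.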

[6] = molecular target: Luciferin 4-monooxygenase (Photinus pyralis) (UniProt P08659); test: qHTS assay to identify small molecule inhibitors of firefly luciferase (AID 1224835); note: nearly all actives have a fitted effect of over 25% in size; note: potency is the fitted concentration of half-maximal effect
Procedure, shortened: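 Quantitative HTS format; KM concentrations of both substrates. Purified P. pyralis FLuc activity quantified from luminescence images.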

[7] = qHTS assay to identify small molecule agonists of the constitutive androstane receptor (CAR) signaling pathway - cell viability counter screen (AID 1224836); note: nearly all actives have a fitted effect of over 45% in size
Procedure, shortened: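 Fluorescence from CellTiter-Fluor indicates live cells after 23 h exposure. The human hepatoma line expresses hCAR and a CYP2B6-2.2kb reporter. Incubation medium contains 0.75 uM PK11195 (final).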

[8] = qHTS assay to identify small molecule antagonists of the constitutive androstane receptor (CAR) signaling pathway - cell viability counter screen (AID 1224837); note: nearly all actives have a fitted effect of over 45% in size; note: potency is the fitted concentration of half-maximal effect
Procedure, shortened: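 Cytotoxicity counter-screen: CellTiter-Fluor fluorescence after 23 h compound exposure (15-point qHTS) in double-stable HepG2-CYP2B6-hCAR cells, with 50 nM CITCO added.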

[9] = qHTS assay to identify small molecule antagonists of the estrogen related receptor signaling pathway with the pleiotropic PPARgamma coactivator (PGC) from Tox21 10K library - cell viability counter screen (AID 1224840; active = well fitted cell-killing curve with a large enough effect in the repeat runs, not every such curve was filed as active; note: nearly all actives have a fitted effect of over 40% in size; note: potency is the fitted concentration of half-maximal effect)
Procedure, shortened: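 Counter-screen for cytotoxicity: after 17.5 h compound exposure at 37 C, CellTiter-Fluor reagent added to PGC/ERR cells for 30 min and fluorescence read. Cells were seeded at 2,000 per well 6 h before dosing.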

[10] = molecular target: Thyrotropin receptor (Homo sapiens) (UniProt P16473); test: qHTS assay to identify small molecule agonists of the thyroid stimulating hormone receptor (TSHR) signaling pathway (AID 1224843; calls by dose curve; note: nearly all actives have a fitted effect of over 45% in size)
Procedure, shortened: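 Compounds are titrated over 15 concentrations, in triplicate, onto TSHR-HEK293 cells seeded at 800/well. Plates sit 30 min at room temperature before cAMP-d2 and anti-cAMP cryptate are added; signal is read after a further hour.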

[11] = molecular target: Nuclear receptor subfamily 1 group I member 3 (Homo sapiens) (UniProt Q14994); test: qHTS assay to identify small molecule antagonists of the constitutive androstane receptor (CAR) signaling pathway (AID 1224838);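 note: HepG2 cells stably expressing hCAR with CYP2B6 luciferase reporter stimulated by CITCO; nearly all actives have a fitted effect of over 40% in size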; note: potency is the fitted concentration of half-maximal effect
Procedure, shortened: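 Antagonism measured as luciferase signal (ONE-Glo, 30 min, room temperature) in CAR-stimulated cells: HepG2-CYP2B6-hCAR double-stable line exposed 24 hr at 37 C to compound in a 15-point series plus 50 nM CITCO.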

[12] = molecular target: Nuclear receptor subfamily 1 group I member 3 (Homo sapiens) (UniProt Q14994); test: qHTS assay to identify small molecule agonists of the constitutive androstane receptor (CAR) signaling pathway (AID 1224839); note: nearly all actives have a fitted effect of over 15% in size; note: potency is the fitted concentration of half-maximal effect;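 for activation: HepG2 cells stably carrying human CAR and a CYP2B6 luciferase reporter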
Procedure, shortened: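 Stable hCAR/CYP2B6-2.2kb HepG2 line in DMEM with 10% FBS; compounds (15 concentrations) and 0.75 uM PK11195 final, 24 h at 37 C/5% CO2, then ONE-Glo luminescence after 30 min.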

[13] = qHTS assay to identify small molecule antagonists of the estrogen related receptor (ERR) signaling pathway (AID 1224819; note: potency is the fitted concentration of half-maximal effect; nearly all actives have a fitted effect of over 50% in size)
Procedure, shortened: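 LOPAC library screened for antagonism as reduced One-Glo luminescence in ERR reporter cells (2,000/well). Compounds were added after 6 h pre-incubation and left 18 h at 37C; reading followed a 30 min room-temperature reagent step.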

[14] = qHTS assay to identify small molecule agonists of the estrogen related receptor (ERR) signaling pathway (AID 1224820)
Procedure, shortened: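 An ERR cell line provided by NTP was seeded at 2,000 cells per well and allowed to settle for 6 h before compounds in DMSO were added. After 18 h at 37 C, luciferase activity was measured by One-Glo luminescence.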

[15] = test system: estrogen-related receptor alpha (ERRalpha) with PGC-1alpha coactivator, human; test: qHTS assay to identify small molecule antagonists of the estrogen related receptor signaling pathway with the pleiotropic PPARgamma coactivator (PGC) (AID 1224821; calls by dose curve; note: potency is the fitted concentration of half-maximal effect; nearly all actives have a fitted effect of over 50% in size)
Procedure, shortened: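 A PGC/ERR cell line supplied by NTP is seeded, allowed 6 h at 37 C, and treated with test compounds in DMSO for 18 h. Signal is then measured as luciferase luminescence using One-Glo.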

[16] = qHTS assay to identify small molecule antagonists of the estrogen related receptor signaling pathway with the pleiotropic PPARgamma coactivator (PGC) cell viability counter screen (AID 1224822; note: potency is the fitted concentration of half-maximal effect)
Procedure, shortened: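 Viability counter-screen read by fluorescence intensity after 30 min with CellTiter-Fluor at 37 C; PGC/ERR reporter cells were exposed to compounds for 17.5 h at 37 C following a 6 h preincubation.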

[17] = qHTS assay to identify small molecule agonists of the estrogen related receptor signaling pathway with the pleiotropic PPARgamma coactivator (PGC) (AID 1224823)
Procedure, shortened: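 Compounds dissolved in DMSO are added by pin tool to PGC/ERR cells that have settled for 6 h, and incubation continues 18 h at 37 C. Reporter output is measured as One-Glo luminescence.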

[18] = qHTS assay to identify small molecule antagonists of the estrogen related receptor (ERR) signaling pathway - cell viability counter screen (AID 1224818);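 note: viability measured after 17.5 h of compound exposure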
Procedure, shortened: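 Cytotoxicity counter screen: fluorescence from CellTiter-Fluor, added after 17.5 h compound exposure at 37 C and read 30 min later. ERR cell line seeded at 2,000 cells/well, preincubated 6 h before dosing.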

Nuclear receptor subfamily 1 group I member 3 (Homo sapiens), sequence (Q14994 whole entry, looked up): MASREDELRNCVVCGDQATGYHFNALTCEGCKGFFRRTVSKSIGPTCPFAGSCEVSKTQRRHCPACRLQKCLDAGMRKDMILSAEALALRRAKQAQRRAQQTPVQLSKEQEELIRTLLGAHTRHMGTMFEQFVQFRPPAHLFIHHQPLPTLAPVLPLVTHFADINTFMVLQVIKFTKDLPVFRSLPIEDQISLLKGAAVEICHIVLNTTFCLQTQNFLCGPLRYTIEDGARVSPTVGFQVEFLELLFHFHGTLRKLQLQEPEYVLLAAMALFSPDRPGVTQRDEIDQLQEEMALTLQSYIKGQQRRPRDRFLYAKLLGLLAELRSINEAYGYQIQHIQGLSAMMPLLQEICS
Thyrotropin receptor (Homo sapiens), sequence (P16473 whole entry, looked up): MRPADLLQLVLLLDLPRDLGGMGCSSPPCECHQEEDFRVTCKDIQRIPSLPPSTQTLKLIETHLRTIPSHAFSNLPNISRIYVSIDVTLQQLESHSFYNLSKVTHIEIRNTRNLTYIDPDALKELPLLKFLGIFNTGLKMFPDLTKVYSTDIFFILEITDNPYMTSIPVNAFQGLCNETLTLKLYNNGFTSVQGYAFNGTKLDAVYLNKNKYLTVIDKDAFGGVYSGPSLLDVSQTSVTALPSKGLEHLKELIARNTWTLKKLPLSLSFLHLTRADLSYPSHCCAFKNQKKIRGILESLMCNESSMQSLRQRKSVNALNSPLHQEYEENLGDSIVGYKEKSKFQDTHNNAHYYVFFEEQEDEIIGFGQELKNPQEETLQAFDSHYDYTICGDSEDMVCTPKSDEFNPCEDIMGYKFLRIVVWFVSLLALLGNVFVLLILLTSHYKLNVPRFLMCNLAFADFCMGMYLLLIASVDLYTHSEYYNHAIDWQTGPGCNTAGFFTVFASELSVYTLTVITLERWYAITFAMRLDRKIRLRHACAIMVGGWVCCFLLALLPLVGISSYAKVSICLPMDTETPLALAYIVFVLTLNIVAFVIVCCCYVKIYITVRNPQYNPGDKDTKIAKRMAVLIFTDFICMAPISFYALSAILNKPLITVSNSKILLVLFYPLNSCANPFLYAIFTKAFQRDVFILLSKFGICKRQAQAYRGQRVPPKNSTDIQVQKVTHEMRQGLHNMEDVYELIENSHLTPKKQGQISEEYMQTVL
Luciferin 4-monooxygenase (Photinus pyralis), sequence (P08659 whole entry, looked up): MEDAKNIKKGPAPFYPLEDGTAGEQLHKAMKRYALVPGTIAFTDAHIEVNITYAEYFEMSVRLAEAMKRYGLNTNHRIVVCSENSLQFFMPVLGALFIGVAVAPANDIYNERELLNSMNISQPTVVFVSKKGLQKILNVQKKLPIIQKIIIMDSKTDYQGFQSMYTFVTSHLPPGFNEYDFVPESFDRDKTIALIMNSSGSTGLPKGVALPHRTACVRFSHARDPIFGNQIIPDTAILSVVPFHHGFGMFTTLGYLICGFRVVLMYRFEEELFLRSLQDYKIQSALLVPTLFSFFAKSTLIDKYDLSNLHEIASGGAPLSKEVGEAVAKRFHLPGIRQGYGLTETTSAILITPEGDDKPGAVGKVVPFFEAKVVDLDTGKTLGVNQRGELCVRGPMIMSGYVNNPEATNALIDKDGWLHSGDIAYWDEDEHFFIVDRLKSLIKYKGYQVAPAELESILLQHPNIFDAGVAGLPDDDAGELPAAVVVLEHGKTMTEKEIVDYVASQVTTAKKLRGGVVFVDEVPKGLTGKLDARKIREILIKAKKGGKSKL

SMILES	Potency [1]	Potency [2]	Potency [3]	Potency [4]	Potency [5]	Potency [6]	Potency [7]	Potency [8]	Potency [9]	Potency [10]	Potency [11]	Potency [12]	Potency [13]	outcome [14]	Potency [15]	Potency [16]	outcome [17]	outcome [18]
Cc1cccc(C)c1[N+](=O)[O-]	inactive	inactive	inactive	inactive	inactive	inactive	inactive	inactive	inactive	inactive	–	–	–	–	–	–	–	–
O=C(O)C1=NN(c2ccc(S(=O)(=O)O)cc2)C(=O)C1	inactive	inactive	inactive	inactive	inactive	inactive	inactive	inactive	inactive	inactive	–	–	–	–	–	–	–	–
CCOC(=O)c1ccc(O)cc1	inactive	inactive	inactive	inactive	–	inactive	inactive	inactive	inactive	inactive	inactive	inactive	–	–	–	–	–	–
CCCCC(CC)COC(=O)c1ccc(C(=O)OCC(CC)CCCC)cc1 (stereo unspecified)	inactive	inactive	inactive	inactive	–	inactive	inactive	inactive	inactive	–	–	–	–	–	–	–	–	–
C=C(CC(=O)O)C(=O)O	inactive	inactive	inactive	inactive	inactive	inactive	–	–	inactive	inactive	–	–	–	–	–	–	–	–
C[n+]1ccn(CCO)c1	inactive	inactive	inactive	inactive	–	inactive	inactive	inactive	inactive	–	–	–	–	–	–	–	–	–
C=CC(=O)NCOCCCC	inactive	inactive	inactive	inactive	–	inactive	inactive	inactive	inactive	–	inactive	inactive	–	–	–	–	–	–
CCCCCNCCCCC	inactive	inactive	inactive	inactive	–	inactive	inactive	inactive	inactive	inactive	inactive	inactive	–	–	–	–	–	–
OCCOCCOCCOCCOCCO	inactive	inactive	inactive	inactive	inactive	–	inactive	inactive	inactive	–	–	–	–	–	–	–	–	–
CC1(C)C(=O)N(Cl)C(=O)N1Cl	inactive	inactive	–	–	inactive	inactive	inactive	inactive	inactive	inactive	–	–	–	–	–	–	–	–
CC(=O)OCc1ccc2c(c1)OCO2	inactive	inactive	–	–	–	inactive	inactive	inactive	inactive	inactive	inactive	inactive	–	–	–	–	–	–
C1CCCNCC1	inactive	inactive	–	–	inactive	inactive	inactive	inactive	inactive	inactive	inactive	inactive	–	–	–	–	–	–
CC1(C)[C@@H](O[C@H]2O[C@H](C(=O)O)[C@@H](O)[C@H](O)[C@H]2O[C@@H]2O[C@H](C(=O)O)[C@@H](O)[C@H](O)[C@H]2O)CC[C@]2(C)[C@H]3C(=O)C=C4[C@@H]5C[C@@](C)(C(=O)O)CC[C@]5(C)CC[C@@]4(C)[C@]3(C)CC[C@@H]12	inactive	inactive	–	inactive	inactive	inactive	inactive	inactive	inactive	–	inactive	–	–	–	–	–	–	–
COC(=O)OC	inactive	inactive	–	–	inactive	–	inactive	inactive	inactive	–	inactive	inactive	–	–	–	–	–	–
CC(=O)Nc1ccc(CC(=O)O)cc1	inactive	inactive	–	–	inactive	inactive	inactive	inactive	inactive	–	inactive	inactive	–	–	–	–	–	–
N[C@@H](Cc1cc(I)c(Oc2ccc(O)c(I)c2)c(I)c1)C(=O)O	inactive	inactive	–	–	inactive	inactive	inactive	inactive	inactive	inactive	–	inactive and 56.7 µM (active)	–	–	–	–	–	–
Cc1ccc(Cl)cc1	inactive	inactive	–	–	inactive	inactive	inactive	inactive	inactive	–	inactive	inactive	–	–	–	–	–	–
CCc1cccc(CC)c1N	inactive	inactive	–	–	–	inactive	inactive	inactive	inactive	inactive	inactive	inactive	–	–	–	–	–	–
CC(C)(CO)CO	inactive	inactive	–	–	inactive	inactive	inactive	inactive	inactive	–	–	–	–	–	–	–	–	–
c1cnc2c(c1)ccc1cccnc12	inactive	inactive	–	2.19 µM (active) and 9.69 µM (active) and 2.73 µM (active)	19.5 µM (active) and 2.17 µM (active) and 4.86 µM (active)	71.7 µM (active) and inactive	–	617 nM (active) and 1.93 µM (active)	2.76 µM (active) and 2.73 µM (active)	inactive	219 nM (active) and inactive and 864 nM (active)	inactive	2.98 µM (active)	inactive	2.03 µM (active)	6.68 µM (active)	inactive	–
O=C(c1ccccc1)c1ccc(O)c(O)c1O	inactive	inactive	inactive	–	49 µM (active)	–	inactive	inactive	inactive	–	–	–	–	–	–	–	–	–
CC(C)(C)NC[C@H](O)COc1nsnc1N1CCOCC1	inactive	inactive	–	–	–	inactive	inactive	inactive	inactive	–	inactive	inactive	–	–	–	–	–	–
CCn1cc(C(=O)O)c(=O)c2cc3c(cc21)OCO3	inactive	inactive	–	–	inactive	inactive	inactive	inactive	inactive	–	–	–	–	–	–	inactive	–	inactive
CCN(CC)CCNC(=O)c1ccc(N)cc1	inactive	inactive	–	–	inactive	inactive	inactive	inactive	inactive	inactive	–	–	–	–	–	inactive	–	inactive
O=C(O)Cc1c[nH]c2ccccc12	inactive	inactive	–	–	inactive	inactive	inactive	inactive	inactive	–	inactive	inactive	–	–	–	–	–	–
CCCCCCCCCCCCCC(=O)O	inactive	inactive	–	–	inactive	50.1 µM (active)	inactive	inactive	inactive	–	inactive	inactive	–	–	–	–	–	–
O=[N+]([O-])c1cc(C(F)(F)F)ccc1Cl	inactive	inactive	–	–	–	inactive	inactive	inactive	inactive	–	inactive	inactive	–	–	–	–	–	–
